Data from the supplement of paper PMC9262897, “Low-cost anti-mycobacterial drug discovery using engineered E. coli” (Nature Communications, 2022).
Where a name gives a salt, the structure may show the parent alone. ± gives the standard deviation of the averaged measurements.

Experiments:
Assay in all cases: growth (OD600 after 10 h); higher = more growth (less inhibition)
[1] = system: E. coli TESEC Alr+ wild-type control; conditions: compound 0.1 mM; raw OD600 reference: median of DMSO wells 0.241, cell-free background 0.041
Method: (§1)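 TESEC Mtb Alr E. coli, or the Alr+ wild-type control, in 384-well plates with Prestwick library compounds at 0.1 mM and 1% DMSO, across arabinose induction levels of 1E3 to 1E7 nM. Growth is read as OD600 after 10 h at 37 °C in triplicate biological replicates.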

E. coli TESEC Mtb Asd = conditions: compound 0.1 mM
Method: (§2)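 TESEC E. coli strains in which the native enzyme is deleted and replaced by arabinose-inducible Mtb Asd, DapB, CysH or TrpD, each grown in its selective medium. Strains were screened against the Prestwick library at 0.1 mM and 1% DMSO in 384-well format at low and high arabinose induction. Growth is read as OD600 after 10 h in triplicate.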

E. coli TESEC Mtb DapB = conditions: compound 0.1 mM
Method: as §2

[2] = system: E. coli TESEC Alr+ wild-type control; conditions: compound 0.1 mM; raw OD600 reference: median of DMSO wells 0.49, cell-free background 0.052
Method: (§3)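 TESEC Mtb Alr E. coli (ΔaraC ΔtolC ΔentC Δalr ΔdadX, arabinose-inducible Mtb Alr) or the Alr+ wild-type control strain, grown in defined M9-fructose medium without D-alanine in 96-well plates with Prestwick library compounds at 0.1 mM and 1% DMSO. Low Alr induction is 0.1 µM arabinose and high induction is 10 mM arabinose.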

E. coli TESEC Mtb Alr [3] = conditions: compound 0.1 mM
Method: as §3

E. coli TESEC Mtb Alr [4] = conditions: compound 0.1 mM; remark: listed apart in the source
Method: as §1

[5] = arabinose induction (level): High, raw OD600 reference: median of DMSO wells 0.331, cell-free background 0.041
[6] = arabinose induction (level): Low, raw OD600 reference: median of DMSO wells 0.417, cell-free background 0.041
[7] = arabinose induction (level): High, raw OD600 reference: median of DMSO wells […], cell-free background 0.041
[8] = arabinose induction (level): Low, raw OD600 reference: median of DMSO wells 0.227, cell-free background 0.041
[9] = arabinose 100 nM, raw OD600 reference: median of DMSO wells 0.413, cell-free background 0.052
[10] = arabinose 10000000 nM, raw OD600 reference: median of DMSO wells […], cell-free background 0.052
[11] = arabinose 1000 nM, raw OD600 reference: median of DMSO wells 0.294, cell-free background 0.041
[12] = arabinose 10000 nM, raw OD600 reference: median of DMSO wells 0.264, cell-free background 0.041
[13] = arabinose 100000 nM, raw OD600 reference: median of DMSO wells 0.201, cell-free background 0.041
[14] = arabinose 1000000 nM, raw OD600 reference: median of DMSO wells 0.193, cell-free background 0.041
[15] = arabinose 10000000 nM, raw OD600 reference: median of DMSO wells 0.146, cell-free background 0.041

| SMILES | growth [1] | growth (E. coli TESEC Mtb Asd; [5]) | growth (E. coli TESEC Mtb Asd; [6]) | growth (E. coli TESEC Mtb DapB; [7]) | growth (E. coli TESEC Mtb DapB; [8]) | growth [2] | growth (E. coli TESEC Mtb Alr [3]; [9]) | growth (E. coli TESEC Mtb Alr [3]; [10]) | growth (E. coli TESEC Mtb Alr [4]; [11]) | growth (E. coli TESEC Mtb Alr [4]; [12]) | growth (E. coli TESEC Mtb Alr [4]; [13]) | growth (E. coli TESEC Mtb Alr [4]; [14]) | growth (E. coli TESEC Mtb Alr [4]; [15]) |
| --- | --- | --- | --- | --- | --- | --- | --- | --- | --- | --- | --- | --- | --- |
| Cc1onc(-c2c(Cl)cccc2Cl)c1C(=O)N[C@@H]1C(=O)N2[C@@H]1SC(C)(C)[C@@H]2C(=O)O [Dicloxacillin sodium salt hydrate] | 0.222 ± 0.0048 | 0.251 ± 0.056 | 0.311 ± 0.09 | 0.188 ± 0.028 | 0.226 ± 0.018 | 0.516 ± 0.11 | 0.403 ± 0.0099 | 0.351 ± 0.017 | – | – | – | – | – |
| CCN1CCN(C(=O)N[C@@H](C(=O)N[C@@H]2C(=O)N3[C@@H]2SC(C)(C)[C@@H]3C(=O)O)c2ccccc2)C(=O)C1=O [Piperacillin sodium salt] | 0.237 ± 0.0061 | 0.328 ± 0.021 | 0.4754 ± 0.0046 | 0.204 ± 0.01 | 0.207 ± 0.025 | 0.508 ± 0.061 | 0.405 ± 0.013 | 0.354 ± 0.011 | – | – | – | – | – |
| Nc1ccc(C(=O)NCC(=O)O)cc1 [Aminohippuric acid] | 0.246 ± 0.011 | 0.372 ± 0.047 | 0.464 ± 0.01 | 0.208 ± 0.0093 | 0.234 ± 0.0072 | 0.6256 ± 0.0055 | 0.408 ± 0.015 | 0.3487 ± 0.0013 | – | – | – | – | – |
| O=C1CC2(CCCC2)CC(=O)N1CCCCN1CCN(c2ncccn2)CC1 [Buspirone hydrochloride] | 0.2005 ± 0.002 | 0.337 ± 0.021 | 0.439 ± 0.046 | 0.1852 ± 0.0015 | 0.226 ± 0.035 | 0.454 ± 0.019 | 0.411 ± 0.0053 | 0.346 ± 0.011 | – | – | – | – | – |
| O=C(NCCO[N+](=O)[O-])c1cccnc1 [Nicorandil] | 0.2587 ± 0.0024 | 0.362 ± 0.039 | 0.377 ± 0.057 | 0.191 ± 0.0086 | 0.209 ± 0.023 | 0.481 ± 0.072 | 0.4153 ± 0.002 | 0.3332 ± 0.001 | – | – | – | – | – |
| CN(C)CCC(c1ccccc1)c1ccccn1 (stereo unspecified) [Pheniramine maleate] | 0.241 ± 0.014 | 0.248 ± 0.064 | 0.408 ± 0.014 | 0.201 ± 0.022 | 0.213 ± 0.019 | 0.455 ± 0.059 | 0.41 ± 0.006 | 0.345 ± 0.015 | – | – | – | – | – |
| Nc1nc(=O)c2nc(CNc3ccc(C(=O)N[C@@H](CCC(=O)O)C(=O)O)cc3)cnc2[nH]1 [Folic acid] | 0.25 ± 0.0064 | 0.219 ± 0.037 | 0.318 ± 0.021 | – | – | – | 0.407 ± 0.011 | 0.34 ± 0.02 | 0.306 ± 0.0062 | 0.239 ± 0.0047 | 0.244 ± 0.028 | 0.149 ± 0.0059 | 0.1653 ± 0.0014 |
| CCC(C)n1ncn(-c2ccc(N3CCN(c4ccc(OCC5COC(Cn6cncn6)(c6ccc(Cl)cc6Cl)O5)cc4)CC3)cc2)c1=O (stereo unspecified) [Itraconazole] | 0.25 ± 0.006 | 0.421 ± 0.0098 | 0.462 ± 0.049 | 0.182 ± 0.035 | 0.217 ± 0.017 | 0.44 ± 0.018 | 0.441 ± 0.027 | 0.368 ± 0.015 | – | – | – | – | – |
| COc1c2occc2c(OC)c2c(=O)cc(C)oc12 [Khellin] | 0.206 ± 0.0044 | 0.317 ± 0.081 | 0.35 ± 0.016 | 0.182 ± 0.0039 | 0.253 ± 0.1 | 0.418 ± 0.038 | 0.3963 ± 0.0035 | 0.306 ± 0.032 | – | – | – | – | – |
| CNCCCC1c2ccccc2C=Cc2ccccc21 [Protriptyline hydrochloride] | 0.177 ± 0.013 | 0.153 ± 0.0035 | 0.263 ± 0.058 | 0.164 ± 0.039 | 0.21 ± 0.011 | 0.558 ± 0.023 | 0.402 ± 0.013 | 0.313 ± 0.018 | – | – | – | – | – |
| CCn1cc(C(=O)O)c(=O)c2cnc(N3CCNCC3)nc21 [Pipemidic acid] | 0.116 ± 0.0069 | 0.157 ± 0.019 | 0.149 ± 0.014 | 0.188 ± 0.0053 | 0.168 ± 0.0065 | 0.158 ± 0.008 | 0.156 ± 0.021 | 0.082 ± 0.0092 | – | – | – | – | – |
| O=C1CCc2cc(OCCCCc3nnnn3C3CCCCC3)ccc2N1 [Cilostazol] | 0.148 ± 0.028 | 0.225 ± 0.051 | 0.285 ± 0.033 | 0.16 ± 0.013 | 0.181 ± 0.0043 | 0.461 ± 0.015 | 0.411 ± 0.0062 | 0.145 ± 0.015 | – | – | – | – | – |
| Cc1cnc(NC(=O)C2=C(O)c3ccccc3S(=O)(=O)N2C)s1 [Meloxicam] | 0.148 ± 0.0039 | 0.245 ± 0.035 | 0.296 ± 0.1 | – | – | – | 0.33 ± 0.04 | 0.221 ± 0.016 | 0.186 ± 0.0048 | 0.238 ± 0.012 | 0.208 ± 0.039 | 0.117 ± 0.0022 | 0.149 ± 0.0054 |
| CS(=O)(=O)OCCCCOS(C)(=O)=O [Busulfan] | 0.241 ± 0.017 | 0.378 ± 0.022 | 0.414 ± 0.036 | – | – | – | 0.4123 ± 0.004 | 0.362 ± 0.029 | 0.287 ± 0.025 | 0.272 ± 0.0066 | 0.233 ± 0.026 | 0.184 ± 0.0057 | 0.139 ± 0.0018 |
| COCC1=C(C(=O)OC(C)OC(=O)OC(C)C)N2C(=O)[C@@H](NC(=O)/C(=N\OC)c3csc(N)n3)[C@H]2SC1 (stereo partly specified) [Cefpodoxime proxetil] | 0.2132 ± 0.002 | 0.215 ± 0.051 | 0.179 ± 0.034 | – | – | – | 0.0545 ± 0.0063 | 0.278 ± 0.016 | 0.116 ± 0.0091 | 0.0588 ± 0.0019 | 0.22 ± 0.011 | 0.166 ± 0.008 | 0.165 ± 0.0036 |
| CC[N+](C)(C)Cc1ccccc1Br [Bretylium tosylate] | 0.253 ± 0.011 | 0.484 ± 0.032 | 0.476 ± 0.018 | – | – | – | 0.409 ± 0.015 | 0.324 ± 0.017 | 0.323 ± 0.02 | 0.261 ± 0.0084 | 0.22 ± 0.0026 | 0.1733 ± 0.00021 | 0.1633 ± 0.00072 |
| C[C@]12CCC(=O)C=C1C=C[C@@H]1[C@@H]2CC[C@@]2(C)[C@H]1CC[C@@]21CCC(=O)O1 [Canrenone] | 0.129 ± 0.0013 | 0.217 ± 0.055 | 0.227 ± 0.042 | – | – | – | 0.363 ± 0.0069 | 0.144 ± 0.031 | 0.139 ± 0.0075 | 0.097 ± 0.0013 | 0.131 ± 0.0077 | 0.0738 ± 0.0044 | 0.126 ± 0.0083 |
| C[C@H](N)[C@H](O)c1cccc(O)c1 [Metaraminol bitartrate] | 0.245 ± 0.015 | 0.333 ± 0.062 | 0.415 ± 0.029 | 0.208 ± 0.014 | 0.23 ± 0.024 | 0.573 ± 0.076 | 0.426 ± 0.0087 | 0.356 ± 0.0097 | – | – | – | – | – |
| CC(=O)[C@H]1CC[C@H]2[C@@H]3CC=C4C[C@@H](O)CC[C@]4(C)[C@H]3CC[C@]12C [Pregnenolone] | 0.166 ± 0.0078 | 0.168 ± 0.026 | 0.343 ± 0.034 | – | – | – | 0.398 ± 0.0084 | 0.2327 ± 0.0018 | 0.235 ± 0.015 | 0.239 ± 0.016 | 0.173 ± 0.029 | 0.136 ± 0.0035 | 0.159 ± 0.0019 |
